Experimental data from PubChem BioAssay AID1851 (National Center for Advancing Translational Sciences (NCATS), 2009).
Several values for one entry are separate records, joined by “and”; a condition that tells them apart may be missing. Equal values may be shown once. Out of some 16,000 compounds screened, about 5,800 (36%) were called active. Roughly 23% stayed inconclusive and do not appear here. The call rests on the fitted dose curve; in most records, active means well fitted curve in the direction sought with a large enough effect; inconclusive means small, poorly fitted or top-dose-only effect, or effect the other way; inactive means no such curve, though single readings can be large or run the other way. Some of the results follow. Where a structure was tested more than once in an assay, its records may differ in their call.

These compounds were tested against Cytochrome P450 2C19 (Homo sapiens) (UniProt P33261) (assay: Cytochrome panel assay with activity outcomes). Settings: recombinant CYP, pro-luciferin dealkylation, luminescence, p450-cyp2c19; series mostly up to 57.1 µM; activity, negative = inhibition: at the top concentration.
On the % scale 0 is the no-effect control and ±100 the full control effect.

Sequence of Cytochrome P450 2C19 (Homo sapiens) (P33261 whole entry, looked up): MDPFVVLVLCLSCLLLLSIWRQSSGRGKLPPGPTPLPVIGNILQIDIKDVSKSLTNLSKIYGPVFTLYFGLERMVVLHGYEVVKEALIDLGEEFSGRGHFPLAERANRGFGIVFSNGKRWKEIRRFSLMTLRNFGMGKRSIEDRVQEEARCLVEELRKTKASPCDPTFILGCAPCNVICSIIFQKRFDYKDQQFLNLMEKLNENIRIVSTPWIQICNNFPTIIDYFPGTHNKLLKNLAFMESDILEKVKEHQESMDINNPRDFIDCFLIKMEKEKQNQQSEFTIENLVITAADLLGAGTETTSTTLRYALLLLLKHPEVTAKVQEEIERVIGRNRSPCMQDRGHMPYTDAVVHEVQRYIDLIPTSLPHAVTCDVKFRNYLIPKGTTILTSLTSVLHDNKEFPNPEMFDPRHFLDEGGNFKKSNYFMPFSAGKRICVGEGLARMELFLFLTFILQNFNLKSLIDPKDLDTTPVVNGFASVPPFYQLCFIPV

SMILES | activity, negative = inhibition | AC50
COc1cc(O)oc1C=Nc1ccc(Cl)cc1 |  | 6.31 µM (active)
N#CC(=C1CCCC1)c1nc(-c2ccccc2)cs1 |  | 1.41 µM (active)
Cc1ccc(O)c(C(=O)c2cc(C#N)c(=O)n(-c3c(C)n(C)n(-c4ccccc4)c3=O)c2)c1 | -13.2% (inactive) | 
COc1ccc(C2CC(=O)c3cnc(Nc4cc(C)cc(C)c4)nc3C2)cc1 (configuration not stated) |  | 11.2 µM (active)
CC[C@H](CN(C)C)C(=O)c1ccco1 | 8.39% [at 11.4 µM] (inactive) | 
Fc1ccc(C2=Nn3c(Cc4ccccc4F)nnc3SC2)cc1 |  | 3.98 µM (active)
CN(C)c1ccc(-c2ccc3ncnc(NC4CC4)c3c2)cc1 | -44.6% (inactive) | 
C[C@@H](CN1CCC(Cc2ccccc2)CC1)[C@@H](O)c1ccc(O)cc1 | 18.2% (inactive) | 
CCCCN(C)C(=O)c1coc(=O)c2ccccc12 | -26.6% (inactive) | 
Cc1ccccc1C(=O)N1CCc2ccccc2C1 |  | 1.41 µM (active)
O=C(c1ccc(Cl)cc1)N1CCCC(c2ccccc2)=N1 |  | 4.47 µM (active)
CO[C@H]1COC(=O)[C@H](C)NC(=O)C/C=C\[C@@H](C)[C@@H](NS(=O)(=O)c2ccc(C)cc2)COC(=O)C/C=C\[C@@H]1C | 24.1% [at 11.4 µM] (inactive) | 
NC1(C(=O)O)C[C@H](C(=O)O)[C@H](C(=O)O)C1 (some centres not stated) |  | 0.398 µM (active)
O=C(CSc1nnc(CNc2ccc(F)cc2)o1)OC1CCCCC1 |  | 11.2 µM (active)
CC1(CC(=O)O)O[C@H]2CCCCC[C@H]2O1 (stereo partly drawn) (tested in a mixture with another compound) | 1.88% [at 11.4 µM] (inactive) | 
O=C(Nc1ccccc1C(=O)Nc1ccc2c(c1)OCO2)c1ccco1 |  | 3.16 µM (active)
c1ccc(-c2nnn(CCN3CCCCC3)n2)cc1 |  | 1.26 µM (active)
C[C@H](O)[C@H](O)[C@@H]1CNc2nc(N)[nH]c(=O)c2N1 | 26.5% (inactive) | 
OCCn1cnc2c(SCc3ccccc3)ncnc21 | 12.6% [at 11.4 µM] (inactive) | 
OCCNc1ncnc2c1ncn2[C@@H]1O[C@@H](CO)[C@H](O)[C@@H]1O | 32.5% [at 11.4 µM] (inactive) | 
O=C(Nc1ccccc1Cl)c1ccn[nH]1 | 14.8% (inactive) | 
O=C(COc1ccc(Br)cc1)N1CCC(c2ccccc2)C1 (configuration not stated) |  | 1.12 µM (active)
O=C(CSCc1ccccc1)Nc1ccc(S(=O)(=O)N2CCOCC2)cc1 |  | 17.8 µM (active)
CC(C)(C)NS(=O)(=O)c1ccc(NC(=O)c2cc(-c3ccccc3)nc3ccccc23)cc1 |  | 2.82 µM (active)
CC(=O)OC[C@@H]1O[C@H](C/C=N\O[C@@H](C)CN2CCCc3nc(C)c(C)cc32)C=C[C@@H]1OC(C)=O | 12.3% [at 11.4 µM] (inactive) | 

SMILES | activity, negative = inhibition | AC50
CN(C)c1ccc(/C=C2/C(=O)Nc3ccccc32)cc1 | -24.9% (inactive) | 
CCOC(=O)c1cnc2cc(-c3ccc(C(C)(C)C)cc3)nn2c1N |  | 0.562 µM (active)
O=C(NCc1ccco1)c1ccc2c(=O)n(-c3ccccc3)c(=S)[nH]c2c1 | -24.2% (inactive) | 
CCC(=O)OCC(=O)[C@@]1(OC(=O)CC)[C@H](C)C[C@@H]2[C@H]3CCC4=CC(=O)C=C[C@]4(C)[C@]3(Cl)[C@@H](O)C[C@@]21C | -4.54% [at 25.6 µM] (inactive) | 
O=S(=O)(c1ccccc1)N1CCC2(CCCN(c3ccccn3)C2)CC1 |  | 0.158 µM (active)
O=C(c1cnccn1)N1CCC[C@@]2(CCN(Cc3cc(C(F)(F)F)cc(C(F)(F)F)c3)C2)C1 | -15.7% (inactive) | 
C#CCCCO/N=C1/C[C@@H](O)[C@@H](O)[C@@H]2[C@@H]3C(=O)N(CC)C(=O)[C@H]3CC[C@H]12 | -28.1% [at 11.4 µM] (inactive) | 
Cn1cccc1C(=O)N1CCC2(CC1)CCN(C(c1ccccc1)c1ccccc1)CC2 | -14.1% (inactive) | 
Cn1ccnc1C[C@@](C)(O)c1ccccc1 | -6.82% [at 11.4 µM] (inactive) | 
CSc1nc(Cl)cc(N(CCO)CCO)n1 | 31.7% (inactive) | 
Cn1c(=O)c(-c2cc(F)cc(F)c2)nc2cncnc21 | -31.9% (inactive) | 
COc1cccc(-c2ccc3ncnc(NCc4cnc(C)cn4)c3c2)c1 |  | 15.8 µM (active)
Nc1ccc(N(S(=O)(=O)c2ccccc2)S(=O)(=O)c2ccccc2)c(Cl)c1 |  | 0.158 µM (active)
CC(=O)Nc1ccc(NC(=O)CSc2ncnn2-c2ccccc2)cc1 |  | 25.1 µM (active)
CC1=C(C(=O)Nc2ccccc2)C(c2ccco2)NC(=S)N1 (configuration not stated) |  | 35.5 µM (active)
C(/C=C\c1ccccc1)=Nc1ccc2c(c1)Cc1ccccc1-2 |  | 3.98 µM (active)
O=C1c2ccccc2C(=O)N1CC1c2ccccc2CCN1S(=O)(=O)c1ccccc1 (configuration not stated) |  | 2 µM (active)
O=C(O)c1c[nH]c2c(ccc3[nH]cc(C(=O)O)c(=O)c32)c1=O | -8.42% [at 11.4 µM] (inactive) | 
Cc1cccc(C)c1OC[C@@H](N)C(C)C | -15.9% (inactive) | 
COc1cccc(Nc2ncc3nc(CCc4ccccc4)c(=O)n(Cc4cccs4)c3n2)c1 | -7.96% (inactive) | 
O=C(O)c1cc2cc(Cc3cccnc3)ccc2o1 | 34.7% (inactive) | 
COc1ccc(-n2c(=O)c(C)nc3cnc(N(C)C)nc32)cc1 | 9.33% (inactive) | 
O=C(c1ccco1)N1CCC[C@@]2(CCN(Cc3ccccc3)C2)C1 | -21.5% (inactive) | 
Cc1ccc(C)c(-c2cc(C(=O)Nc3sc(C)c(C)c3C(N)=O)c3ccccc3n2)c1 |  | 2.24 µM (active)
CCOC(=O)N1CCN(C(=O)c2ccc3c(=O)n(-c4ccc(OC)cc4)c(=S)[nH]c3c2)CC1 |  | inactive

SMILES | activity, negative = inhibition | AC50
CCOC(=O)c1ccc(NC(=O)Nc2ccc3c4c(cccc24)C(=O)N3CC)cc1 |  | 11.2 µM (active)
Cc1ccc(CNC(=O)C2CC(c3ccccc3[N+](=O)[O-])=NO2)o1 (configuration not stated) |  | 7.94 µM (active)
CN(CC(=O)N1CCN(c2ccccc2)CC1)S(=O)(=O)c1cnc[nH]1 |  | 2.24 µM (active)
COc1ccc(NC(=O)N2CCC3(CC2)CCN(C(=O)c2ccco2)CC3)cc1 |  | inactive
O=C(O)c1ccccc1N[C@H](c1ccccc1)c1ccc2cccnc2c1O |  | 3.98 µM (active)
COc1ccc(-n2c(-c3ccccc3)nc(=S)c3c2CCCC3)cc1 | -14.5% (inactive) | 
Cc1cc(C)c(S(=O)(=O)N2CCN(c3ccc([N+](=O)[O-])c(NCC4CCCO4)c3)CC2)c(C)c1 (configuration not stated) |  | 3.16 µM (active)
O=C(CCCCCN1C(=O)c2ccccc2C1=O)NCc1ccccn1 | -12.2% (inactive) | 
CN(Cc1ccco1)c1nc(-c2ccccc2C(F)(F)F)nc2ccccc12 |  | 7.94 µM (active)
c1cnc(N2CCN(Cc3ccc4c(c3)OCO4)CC2)nc1 |  | 2 µM (active) and 631 nM (active) and inactive
O=C(c1ccco1)N1CCC2(CC1)CCN(c1ccc(-c3ccccc3)cc1)CC2 | -2.45% (inactive) | 
CN(C)c1ccc(-c2ccc3ncnc(N(C)C)c3c2)cc1 | -40.3% (inactive) | 
CCCC(=O)Nc1ccc2nc(SCC(=O)Nc3ccc(N4CCOCC4)c(Cl)c3)sc2c1 |  | 3.98 µM (active)
CC(C)CO/N=C1/C[C@@H](O)[C@@H](O)[C@@H]2[C@@H]3C(=O)N(C[C@@H]4CCCO4)C(=O)[C@H]3CC[C@@H]12 | -18.3% [at 11.4 µM] (inactive) | 
COc1cc(N=C(N)N=C(N)N)c2ncccc2c1 | 36.7% [at 11.4 µM] (inactive) | 
COc1ccccc1CN1CCC2(CC1)CCN(C(C)=O)CC2 | 9.85% (inactive) | 
Cc1nc2cnc(N3CCOCC3)nc2n(CCC#N)c1=O | -4.01% (inactive) | 
CC1CN(C(=O)c2cc3c(s2)CCC3)CC(C)O1 (configuration not stated) |  | 14.1 µM (active)
O=C(NCCc1c[nH]c2ccccc12)[C@@H]1C[C@H]1[C@@H](NP(=O)(c1ccccc1)c1ccccc1)c1ccccc1 |  | 6.31 µM (active)
CCOc1cc(NC(=O)C2CCCCC2)c(OCC)cc1NC(=O)c1ccco1 |  | 7.94 µM (active)
N#CCCn1c(=O)c(-c2cccs2)nc2cnc(Oc3cccc(Cl)c3)nc21 | -34.9% (inactive) | 
Nc1nc(SCc2ccccc2[N+](=O)[O-])c2[nH]cnc2n1 |  | 1 µM (active)
NCCSC[C@H](N)C(=O)O | -6.06% [at 11.4 µM] (inactive) | 
O=C(O)c1cc(S(=O)(=O)NCC2CCCO2)ccc1Cl (configuration not stated) | 8.86% (inactive) | 
COc1cc([C@H](O)CO)ccc1O | 9.63% (inactive) | 

SMILES | activity, negative = inhibition | AC50
COc1cc(C(=O)N2CCN(C(=O)c3ccccc3)CC2)cc(OC)c1OC | -7.85% (inactive) | 
CCOC(=O)c1nnc(-c2ccccc2)nc1NCc1ccccc1 |  | 25.1 µM (active)
COc1ccc(CNC(C)(C)C)cc1Cl | -4.36% (inactive) | 
O=C(O)C1=CC(=C(c2ccc(O)c(C(=O)O)c2)c2ccc(O)c(C(=O)O)c2)C=CC1=O |  | 25.1 µM (active)
COc1ccccc1CNc1ncncc1-c1ccccc1Cl |  | 1.26 µM (active)
CC(=O)OC[C@@H]1O[C@H](C/C=N\O[C@@H]2O[C@H](COC(C)=O)[C@@H](OC(C)=O)[C@H](OC(C)=O)[C@H]2OC(C)=O)C=C[C@@H]1OC(C)=O | 12.3% [at 11.4 µM] (inactive) | 
Cc1ccccc1-c1nc(Nc2ccncc2)c2ccccc2n1 | -38% (inactive) | 
COc1ccc(NC(=O)N2CCCC3(CCN(S(=O)(=O)c4ccccc4)CC3)C2)cc1 | -9.43% (inactive) | 
Cc1cc(C)c(C(N)=O)c(SCC(=O)c2ccc(Cl)cc2)n1 |  | 8.91 µM (active)
O=C(CCS(=O)(=O)c1cccs1)N1CCN(c2ccc(F)cc2)CC1 |  | 0.891 µM (active)
Cn1c(=O)n(C)c2cc([N+](=O)[O-])c(N3CCN(C(=O)c4ccccc4Cl)CC3)cc21 |  | 17.8 µM (active)
O=C(c1cccc(F)c1)N1CCC2(CCCN(Cc3ccncc3)C2)CC1 |  | 10 µM (active)
CCSC[C@@H](N)C(=O)O | 17.8% [at 11.4 µM] (inactive) | 
CN(C)c1ncc2nc(-c3ccc(F)cc3)c(=O)n(CCc3ccccc3)c2n1 | -11.8% (inactive) | 
Cc1ccc(CNC(=O)C2CC(c3ccccc3[N+](=O)[O-])=NO2)cc1 (configuration not stated) |  | 3.16 µM (active)
FC(F)(F)c1ccc(N2CCN(c3cc(-c4ccccc4)nc4ncnn34)CC2)nc1 |  | 3.55 µM (active)
CC[C@H](C)[C@@H]1O[C@]2(CC[C@@H]1C)C[C@H]1C[C@H](CC=C(C)[C@@H](O[C@@H]3C[C@H](OC)[C@H](O[C@@H]4C[C@H](OC)[C@H](O)[C@H](C)O4)[C@H](C)O3)[C@@H](C)C=CC=C3CO[C@@H]4[C@@H](O)C(C)=C[C@@H](C(=O)O1)[C@]34O)O2 | 33.6% [at 25.6 µM] (inactive) | 
CCn1c(-c2nonc2NC(=O)c2ccccc2)nc2ccccc21 |  | 1.58 µM (active)
CCSc1nnc(NC(=O)CSc2nc3c(cc2C#N)CCCC3)s1 |  | 2.82 µM (active)
COCCn1c(=O)c(-c2cccc(C#N)c2)nc2cnc(N(C)C)nc21 | -3.96% (inactive) | 
COc1cccc(OC)c1OCCCN1CCOCC1 | -65% (inactive) | 
COc1cccc(-c2nc(NCCc3c[nH]c4ccc(OC)cc34)c3ccccc3n2)c1 |  | 1.58 µM (active)
